aSyn 5UTR act: Activators via SNCA 5'UTR binding, MLPCN; 7.1% of 300,000 active; AID 1814, 2009; activity score, % (tested at 7.5 µM), hits read low; alpha-synuclein 5'UTR reporter, activators screen; in the data active = activity score below about -60%
Active calls of the source: *. A selection follows.

SMILES | aSyn 5UTR act
CN(C)C(CNC(=O)c1ccc(C2SCCS2)cc1)c1ccccc1 (stereo not given) | -99.5*
Cc1[nH]nc2c1C(c1ccc(-c3ccc(Cl)cc3)o1)C(C#N)=C(N)O2 (stereo not given) | -63.0*
Cc1ccc2nc(N/C(=N/S(=O)(=O)c3ccc(F)cc3)c3ccccc3)sc2c1 | -106.6*
[O-]/[N+](=C\C=C\c1ccccc1)c1ccccc1 | -181.8*
CN(C(=O)c1cc2sccc2n1C)C1CCCCC1 | -109.6*
O=C(/C=C/c1ccccc1)NCCC1=CCCCC1 | -193.8*
CCc1cc2cc(C(=O)Nc3ccc(C)cc3)sc2s1 | -89.7*
COC(=O)c1cc(/C=C/c2ccccc2)[nH]n1 | -117.0*
COc1cccc2sc3ccc(C#Cc4ccc(N)cc4)cc3c(=O)c12 | -111.1*
COC(=O)c1sccc1NC(=O)/C=C/c1ccc(Cl)cc1 | -197.4*
COc1cc(OC)cc(C(=O)NCCOc2ccccc2)c1 | -121.1*
COc1cc(/C=C2\C(=O)N(CCC#N)N=C2C)ccc1OCC(=O)Nc1ccccc1 | -163.7*
CC(=O)Nc1cccc(OCC(=O)Nc2sccc2C(N)=O)c1 | -81.7*
O=C(COC(=O)c1ccccc1[N+](=O)[O-])c1ccc2c(c1)OCO2 | -187.3*
N#C/C(=C(/O)c1ccc(-c2cccc([N+](=O)[O-])c2)o1)c1nc2ccccc2s1 | -105.4*
CCOC(=O)c1cc(-c2ccccc2)sc1NC(=O)COC(=O)c1cccc(S(N)(=O)=O)c1 | 71.6
Cc1nc(NC(=S)NC(=O)c2cccs2)ccc1Br | -161.2*
CCN(CC)c1ccc(/C=N/NC(=O)C2CC2)cc1 | -61.8*
CCc1cc(C(=O)Nc2ccccc2)cs1 | -134.4*
Cc1cc(CNC(=O)Cc2c(F)cccc2Cl)nn1C | -71.6*
CN1CCN(CC(=O)Nc2nc(-c3c[nH]c4ccccc34)cs2)CC1 | -62.5*
C=CCSc1nc2ccccc2n1C(=O)/C=C/c1ccc(OC)c(OC)c1 | -219.4*
Cc1ccccc1-c1nc2cc(NC(=O)C3CC3)ccc2o1 | -150.0*
O=[N+]([O-])c1cc(Cl)ccc1-c1nc(-c2ccncc2)no1 | -142.9*
CCCCN1CCc2c1nc1ccc(Br)cc1c2N | -65.2*
SMILES | aSyn 5UTR act
COc1ccc(C(=O)Nc2ccc3c(c2)OCCO3)cc1[N+](=O)[O-] | -94.1*
CCOC(=O)C1(Cc2ccccc2)CCCN(C(=O)c2cnn(CC)c2)C1 (stereo not given) | -77.7*
O=C(NCCc1ccc(Cl)cc1)c1cccs1 | -156.2*
COc1ccccc1C(=O)N(C)c1nnc(-c2ccccc2)s1 | -117.3*
COc1cc(O)c2c(=O)c3c(OC)c(O)ccc3oc2c1 | -78.0*
COc1ccc(C(=O)Nc2ccc(C(F)(F)F)n(C)c2=O)cc1 | -151.3*
CCC(=O)Nc1ccc2nc(C3CC3)n(Cc3ccccc3)c(=O)c2c1 | -200.7*
CCOc1ccc2oc(C(=O)Nc3cc(C)ccn3)c(C)c2c1 | -67.5*
Nc1nn(-c2ccccc2)c(N)c1N=Nc1ccccc1 | -105.6*
Cc1cccc(/C(N)=N/OC(=O)Cc2cccs2)c1 | -140.8*
COc1ccc(/C=C/C(=O)c2ccccc2O)cc1 | -233.5*
C=CCn1c(SCc2c(C)noc2C)nc2ccccc2c1=O | 79.7
COc1ccc(-c2cc3ccccc3[nH]2)cc1 | -159.3*
CCCOc1cccc(C(=O)NC(=S)Nc2ccccc2)c1 | -101.9*
O=C(NCc1ccccc1)c1cccc(COc2cc(Cl)ccc2Cl)c1 | -143.0*
CC(C)(C)c1ccc(-c2noc(-c3ccc4c(c3)CCO4)n2)cc1 | -156.8*
CC(C)(C)c1ccc(C(=O)Nc2cccc([N+](=O)[O-])c2)cc1 | -193.2*
CC(=O)c1cc2c(=O)c3cc(C)ccc3oc2nc1C | -184.0*
OC(COc1ccc(Cl)cc1)CSc1ccccn1 (stereo not given) | -90.1*
Cc1ccc(-c2nc(-c3ccccn3)no2)cc1Cl | 103.8
Cc1cccc(NC(=O)Nc2cc(C)on2)c1 | -72.8*
CCOC(=O)Cc1c(C)nc2cc(-c3ccc(Cl)cc3)[nH]n2c1=O | -66.7*
O=C(Nc1nc(-c2ccc3c(c2)OCCO3)cs1)C1CCCC1 | -150.8*
C=CCNc1ncnc2c1cnn2-c1cccc(C)c1 | -133.1*
CCOc1ccc(NC(=O)Nc2cccc(C(=O)O)c2)cc1 | 107.7
SMILES | aSyn 5UTR act
COc1ccc2c(c1)CCc1c-2nc2ccccc2c1N1CCOCC1 | -86.8*
Cc1ccc(C2=NN3C(C2)c2ccccc2OC32C(=O)Nc3ccccc32)cc1 (stereo not given) | -147.6*
Cc1c(OCc2ccccc2)c(=O)ccn1Cc1ccccc1 | -110.8*
CC(=O)Nc1cccc(C(=O)/C=C/c2ccc(F)cc2)c1 | -103.1*
Cc1cc(CNC(=O)c2cc(COc3ccc(F)c(F)c3)on2)nn1C | -123.5*
CCOc1ccccc1NC(=O)c1cc2ccccc2oc1=O | -94.8*
CCOC(=O)c1cc(-c2ccccc2)sc1N | -94.1*
COCCN(C(=O)c1ccccc1F)c1nnc(-c2ccc(OC)cc2)s1 | -73.0*
C/C(=N\NC(=O)c1cc(-c2cccnc2)nc2ccccc12)c1ccc(O)cc1O | 105.0

Source: PubChem (Broad Institute)
